# PubChem BioAssay AID1445 (SRMLSC, 2008)
# The campaign covered roughly 220,000 compounds. About 910 (0.41%) were called active. What follows is part of a selection rich in actives, with near analogues and random picks from the rest. Entries with a potency or affinity are not part of this list. Unmarked numbers belong to inactive results.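 How the source made its calls: active means primary inhibition above the hit cutoff, then over 50% inhibition at one or more dose response concentrations (cut at about 23% in these data, passing the limit was not always enough); inconclusive means conflicting primary data, or primary hits not chosen for dose response; inactive means low primary inhibition, or under 50% at every dose.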
# Target: Aminopeptidase N (Plasmodium falciparum (isolate 3D7)) (UniProt O96935)
# Sequence (O96935 whole entry, looked up): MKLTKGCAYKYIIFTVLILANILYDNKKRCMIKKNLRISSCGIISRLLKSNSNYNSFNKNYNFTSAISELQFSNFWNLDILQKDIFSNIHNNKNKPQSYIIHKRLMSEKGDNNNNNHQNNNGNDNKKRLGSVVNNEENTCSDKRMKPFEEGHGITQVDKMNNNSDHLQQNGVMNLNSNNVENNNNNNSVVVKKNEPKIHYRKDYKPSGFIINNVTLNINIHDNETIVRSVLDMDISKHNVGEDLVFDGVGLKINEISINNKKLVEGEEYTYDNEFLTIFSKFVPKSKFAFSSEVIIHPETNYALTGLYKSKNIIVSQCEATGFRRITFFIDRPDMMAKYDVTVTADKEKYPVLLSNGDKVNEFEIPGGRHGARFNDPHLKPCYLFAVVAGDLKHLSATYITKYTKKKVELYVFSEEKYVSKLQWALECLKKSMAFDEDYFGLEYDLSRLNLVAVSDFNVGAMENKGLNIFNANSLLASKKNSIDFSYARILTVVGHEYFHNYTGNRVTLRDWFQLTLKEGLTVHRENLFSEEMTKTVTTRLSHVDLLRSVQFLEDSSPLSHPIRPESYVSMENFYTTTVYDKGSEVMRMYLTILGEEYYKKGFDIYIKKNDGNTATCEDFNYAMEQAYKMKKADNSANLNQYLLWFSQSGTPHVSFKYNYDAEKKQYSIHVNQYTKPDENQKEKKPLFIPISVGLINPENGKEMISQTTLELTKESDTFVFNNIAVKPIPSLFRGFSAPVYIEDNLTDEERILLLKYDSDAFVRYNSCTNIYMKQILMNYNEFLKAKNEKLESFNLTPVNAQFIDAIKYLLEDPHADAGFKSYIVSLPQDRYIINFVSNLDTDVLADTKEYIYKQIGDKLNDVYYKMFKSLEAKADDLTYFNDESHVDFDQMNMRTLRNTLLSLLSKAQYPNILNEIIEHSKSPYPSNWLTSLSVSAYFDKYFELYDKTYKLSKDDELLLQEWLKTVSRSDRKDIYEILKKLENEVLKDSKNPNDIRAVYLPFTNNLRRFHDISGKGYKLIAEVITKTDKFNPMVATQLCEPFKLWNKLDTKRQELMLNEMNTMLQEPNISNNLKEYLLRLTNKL
# Experiment: malaria alanyl aminopeptidase activity blockers – biochemical, fluorogenic H-Leu-NHMec substrate, 1536-well (AID 1445);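 further: plate controls were DMSO full reaction for no effect and no enzyme background for full effect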
# Settings: recombinant M1AAP, H-Leu-NHMec fluorogenic kinetic assay; at 30 µM, hits give high values unless noted
row,Compound,inhibition
1,N=c1sccn1CC(=O)Nc1ccc(S(=O)(=O)N2CCOCC2)cc1,-2.17%
2,Cc1ccc(/C=N/N=C2\SCC(=O)N2CC2CC2)cc1,3.09%
3,CCCNC(=O)C1CCN(S(=O)(=O)c2ccc3nc4c(c(C(=O)O)c3c2)CCCCC4)CC1,25.7% (active)
4,Cc1occc1C(=O)NNC(=O)c1ccccc1Br,-1.69%
5,CC1CCCCN1C(=O)c1cc2nc(-c3ccccc3)cc(-c3ccccc3)n2n1 (stereo not drawn),2.04%
6,COCCNc1cc(C)c(C#N)c2nc3ccccc3n12,-4.32%
7,Cc1cc2c(cc1C)NC(c1ccccn1)C1=C(CC(C)(C)CC1=O)N2 (stereo not drawn),23.3% (active)
8,O=C(O)c1cccc(CSc2n[nH]c(-c3ccc(Cl)cc3Cl)n2)c1,7.08%
9,N#C/C(=C\c1ccc(Cl)cc1)c1nc2ccccc2o1,15.7%
10,Cc1ccc(C)c2[nH]c(=O)c(CN(Cc3ccco3)S(=O)(=O)c3ccc4c(c3)OCCO4)cc12,11.6%
11,Cc1cc(C)c2[nH]c(=O)c(=O)[nH]c2c1,4.16%
12,COc1ccccc1NC(=O)Nc1ccccc1N1CCOCC1,3.89%
13,Cc1ccc(/C=N/NC(=O)c2cccs2)cc1[N+](=O)[O-],5.44%
14,Cc1cccc(-c2cc(N)n(-c3ccccc3)n2)c1,15.4%
15,c1ccc(NC2=Nc3cccc4cccc2c34)cc1,1.68%
16,COc1ccc(NC(=O)C2C(=O)N(C)C3(C)CC2c2ccccc2O3)cc1 (stereo not drawn),9.89%
17,COc1ccc(/C=N/NC(=O)CC(=O)N/N=C/c2ccc(OC)cc2)cc1,5.03%
18,CCN(CC)S(=O)(=O)c1ccc(-c2nnc(SCC(C)=O)o2)cc1,26.5% (active)
19,Cc1ccccc1NC(=O)c1ccc(S(=O)(=O)N(C)C)cc1,0.67%
20,CC(=O)Cc1nsc(NC(=O)c2ccc(COc3ccc(C)cc3)o2)n1,8.72%

row,Compound,inhibition
1,COc1ccc(S(=O)(=O)N2CCC(C(=O)NCc3cccs3)CC2)cc1,6.28%
2,CC(=O)Nc1ccc(S(=O)(=O)NNC2=NS(=O)(=O)c3ccccc32)cc1,5.01%
3,CCCCNC(=O)Cn1c(=O)oc2cc(S(=O)(=O)N3CC(C)CC(C)C3)ccc21 (stereo not drawn),2.08%
4,Cc1c(C(=O)NCc2ccccn2)oc2ccc(S(=O)(=O)N3CCOCC3)cc12,-1.02%
5,COc1ccc(NC(=O)CSc2ncn[nH]2)c([N+](=O)[O-])c1,-0.25%
6,CC1(C)N=C(N)N=C(N)N1c1ccc(OCCCOc2ccccc2)c(Cl)c1,-0.74%
7,COC(=O)c1ccccc1NC(=O)CSc1nc2cccnc2n1C,-3.92%
8,CCOP(=O)(OCC)c1nc(Cc2ccccc2)oc1NCc1ccccc1,1.14%
9,CC(=O)N1CCN(Cc2nc3cc(NC(=O)c4cccc(Br)c4)ccc3n2C)CC1,4.84%
10,COC(CNC(=O)C1CCCCC1C(=O)O)OC (stereo not drawn),-2.33%
11,C[N+]1(CC(=O)OC2CCCCCCCCCCC2)CCCC1,32.9%
12,Oc1ccc(C2=Nn3c(nnc3-c3ccco3)SC2)cc1O,29.3% (active)
13,COC(=O)CSc1nnc(-c2ccc(NS(=O)(=O)c3ccccc3)cc2)o1,7.24%
14,CCCC1=[N+](CC)CCn2c(C)ccc21,47.2% (active)
15,COC(=O)c1ccc(COc2ccc(/C=C(\C#N)c3nc4ccccc4[nH]3)cc2OC)o1,12.6%
16,CCOC(=O)c1c(C)c2c(n1C)CCC/C2=N\O,5.95%
17,O=C(CCNC(=O)c1ccccc1)N=Nc1c(O)[nH]c2ccccc12,14%
18,CN(C)c1ccc(NC(=O)CSc2nc(N)c(C(=O)Nc3ccc(N(C)C)cc3)s2)cc1,-0.46%
19,CCOc1ccc(C2CC(=O)NC3=C2C(=O)CCC3)cc1Cl (stereo not drawn),1.99%
20,Cn1cnnc1Sc1ccc(C(=O)OCC(=O)Nc2cc(Cl)cc(Cl)c2)cc1[N+](=O)[O-],3.75%

row,Compound,inhibition
1,Cc1ccc(S(=O)(=O)c2c(N)n(Cc3ccco3)c3nc4ccccc4nc23)cc1,24.7% (active)
2,CCCc1ccc(OCc2ccc(C(=O)O)o2)c(OC)c1,1.24%
3,CN(C(=O)c1cnc2n(c1=O)CCS2)C1CCCCC1,7.72%
4,O=C(CCCC(=O)N(CC(=O)NC1CCCC1)Cc1ccc2c(c1)OCO2)Nc1ccccn1,8.73%
5,O=S(=O)(Nc1ncnc2sc3c(c12)CCC3)c1ccc2ccccc2c1,27.9% (active)
6,CC1CCc2c(sc3nc(CSc4n[nH]c(N)n4)[nH]c(=O)c23)C1 (stereo not drawn),-10.6%
7,Cc1cc(C)cc(NC(=O)CCN2CC(C)OC(C)C2)c1 (stereo not drawn),0.2%
8,CN(Cc1nc(-c2ccccn2)no1)S(=O)(=O)c1ccc(Cl)cc1,0.8%
9,O=C(C(=O)N1CCCc2ccccc21)c1cn(CC(=O)N2CCOCC2)c2ccccc12,1.02%
10,O=C(/C(=C/O)N=Nc1ccccc1)c1ccncc1,18.4%
11,CCOC(=O)N1CCN(C(=O)c2cnn3ccccc23)CC1,10.3%
12,c1ccc(-c2ccc(CN3C[C@@H]4C(c5ccccc5)C5(c6ccccc6)CC4(C5)[C@H]3c3ccccc3)cc2)cc1 (stereo partly drawn),-2.33%
13,C=CCOc1ccc(C(=O)N(Cc2ccc(N(C)C)cc2)C2CCS(=O)(=O)C2)cc1 (stereo not drawn),13%
14,COC(=O)c1noc(C)c1-c1ccnn1C(=O)c1ccc(C)cc1,5.18%
15,Cc1cc(=O)[nH]c(-c2ccccc2O)n1,10.9%
16,O=C(NC1CCN(C(=S)NCc2ccco2)CC1)c1ccc(F)cc1,14.1%
17,COc1ccc2cc3cc(C(=O)NCC4COc5ccccc5O4)oc3nc2c1 (stereo not drawn),3.66%
18,CCOc1ccc2nc(NC(=O)CSc3ccc(Cl)cc3)sc2c1,2.68%
